According to PubChem BioAssay (EPA / NIEHS):
The source made the active and inactive calls. Rule for the calls: active = hit-call score of the fitted dose curve at least 0.9, where 1 is the maximum; inactive = score below 0.9.

read-out: CFLAR gene, CFLAR (gene 8837); assay: LTEA_HepaRG_CFLAR: Life Technologies and Expression Analysis (LTEA) Assay for CFLAR gene using HepaRG (AID 2283455); conditions: mRNA level, 48 h; actives raise or lower the signal
Description: LTEA_HepaRG is a cell based, multiplexed-readout assay that uses HepaRG, a human liver cell line, with measurements taken at 48 hours after chemical dosing on a 96-well plate.LTEA_HepaRG_CFLAR is one of 102 assay component(s) measured in the LTEA HepaRG cell culture assay. It is a marker of Cell proliferation, survival, death.Data from the assay component LTEA_HepaRG_CFLAR was analyzed into 1 endpoint. This assay endpoint, LTEA_HepaRG_CFLAR, was analyzed with bidirectional fitting relative to DMSO as the negative control and baseline of activity. Using a type of inducible reporter, measures of mRNA induction for gain or loss-of-signal activity can be used to understand regulation of transcription factor activity. To generalize the intended target to other relatable targets, this assay endpoint is annotated to the cell cycle intended target family, where the subfamily is Cell proliferation, survival, death.
A total of 1060 chemcials from the ToxCast library were tested in eight-point concentration-response experiments. Cell culture and cytotoxicity assays were conducted at Thermo Fisher Scientific's Custom Services facility (Madison, WI). A single lot of human HepaRG cells (Thermo Fisher Scientific, Frederick, MD) was used for the cell culture experiments. 96-well format collagen type I coated plates of human HepaRG cells were prepared using established methods. Briefly, cryopreserved HepaRG cells were thawed, plated at a density of approximately 100,000 cells/well in HepaRG Thaw, Plate, and General Purpose media (HPRG770, Thermo Fisher Scientific), and incubated for 48 hours. 0.5% DMSO was selected as vehicle control to balance the requisite need of DMSO in HepaRG cultures to maintain differentiation (for example, baseline metabolism, proportions of hepatocytes vs. cholangiocytes), while enabling further hepatic receptor pathway activation (for example, PXR and CAR) in response to chemical exposure. 48 hours after plating, the culture medium was replaced with HepaRG Serum-Free Incudtion Media. Cells were exposed to each test chemical in duplicate and maintained in CO2 incubators for another 48 hours. Chemical plates were thawed to room temperature and 200x concentrations of treatment groups were prepared. 8-point conentration-reponse curves were made with the highest exposure at 100 uM, followed by half-log dilutions, all in 0.5% DMSO. Each test plate contained variouse controls, induction positive controls (1mM phenobarbital), cytotoxicity positive controls ([…] aflatoxin B1), vehicle controls (0.5% DMSO), and total lysis controls (0.5% DMSO). Cell morphology images were taken using an Essen IncuCyte FLR automated microscope, with six 96-well plates imaged in about 24 minutes. Images were captured and exported and JPEG files. Spent culture media was transfered to black-well plates for the LDH assay, and remaining media was sorted at -80 C for later use. Cells were treated with RLT buffer and frozen until shipped for gene expression analysis. Total RNA was isolated from the cell suspension in 75 uL of Buffer RLT (Qiagen, Germantown, MD 20874) by Quintiles/Expression Analysis (Durham, NC) using a custom isolation procedure. Total RNA from each plate well was transferred to a preamplification plate. Fluidigm's 96.96 Dynamic ArrayTM (Fluidigm, Amsterdam, the Netherlands) technology was used for gene expression analyses by quantitative reverse transcription polymerase chain reaction (qRT-PCR, performed by Quintiles/Expression Analysis, Durham, NC)89. Standard TaqManTM Assays (Applied Biosystems/ThermoFisher Scientific, Foster City, CA) were used to assess the expression of 93 genes selected based on their selectivity and sensitivity to important hepatic receptors known to be modulated by environmental chemicals; importance in human hepatocyte functionality; and hepatotoxicity. […]

| SMILES | outcome | AC50 |
| --- | --- | --- |
| ClC(Cl)=C(c1ccc(Cl)cc1)c1ccc(Cl)cc1 | inactive |  |
| Clc1ccc(C(c2ccccc2Cl)C(Cl)(Cl)Cl)cc1 (stereo not given) | inactive |  |
| CC(c1ccc(O)cc1)(c1ccc(O)cc1)c1ccc(O)cc1 |  | 64.5 µM (active) |
| CCCCCCCCCc1ccc(O)cc1 | inactive |  |
| CCCCCCCCCC[N+](C)(C)CCCCCCCCCC |  | 76.5 µM (active) |
| C1CC2OC2CC1C1CO1 (stereo not given) | inactive |  |
| CCOP(=S)(OCC)SCSC(C)(C)C | inactive |  |
| O=S(=O)(O)C(F)(F)C(F)(F)C(F)(F)C(F)(F)C(F)(F)C(F)(F)F | inactive |  |
| c1ccc(-c2ccccc2)cc1 | inactive |  |
| O=C(O)C(F)(F)C(F)(F)C(F)(F)C(F)(F)C(F)(F)C(F)(F)C(F)(F)C(F)(F)C(F)(F)F |  | 89.5 µM (active) |
| CC(C)(O)C(=O)Nc1ccc([N+](=O)[O-])c(C(F)(F)F)c1 | inactive |  |
| CN(C)c1nc(=O)n(C2CCCCC2)c(=O)n1C | inactive |  |
| CCCCCCCCOC(=O)c1ccccc1C(=O)OCCCCCCCC | inactive |  |
| Cc1cccc(C)c1N | inactive |  |
| CCSC(=O)N(CC)C1CCCCC1 | inactive |  |
| c1cc2ccc3cccc4ccc(c1)c2c34 | inactive |  |
| Cc1ccccc1O | inactive |  |
| COc1ccc(O)c(C(C)(C)C)c1 | inactive |  |
| Cc1ccccc1CO[C@@H]1C[C@@]2(C(C)C)CC[C@]1(C)O2 | inactive |  |
| Oc1ccc(Cl)cc1Cl | inactive |  |

| SMILES | outcome | AC50 |
| --- | --- | --- |
| O=C(O)C(F)(F)C(F)(F)C(F)(F)C(F)(F)C(F)(F)C(F)(F)C(F)(F)C(F)(F)F | inactive |  |
| O=C(NC(=O)c1c(F)cccc1F)Nc1cc(Cl)c(OC(F)(F)C(F)F)c(Cl)c1 | inactive |  |
| O=C(NC(=O)c1cc(F)c(F)cc1Cl)Nc1cc(F)ccc1N1CCC(C(=O)O)CC1 | inactive |  |
| CN(C)CCO | inactive |  |
| CCC(C)c1cc([N+](=O)[O-])cc([N+](=O)[O-])c1O (stereo not given) |  | 1.5 µM (active) |
| Clc1ccc(Cl)cc1 | inactive |  |
| CO/C=C(/C(=O)OC)c1ccccc1COc1cccc(C(F)(F)F)n1 |  | 18.8 µM (active) |
| CCNc1nc(NC(C)C)nc(SC)n1 | inactive |  |
| Clc1ccc(C(Cl)(Cl)Cl)cc1 | inactive |  |
| O=C(O)C(F)(F)C(F)(F)C(F)(F)C(F)(F)C(F)(F)F | inactive |  |
| CCOC(=O)C(O)(c1ccc(Cl)cc1)c1ccc(Cl)cc1 | inactive |  |
| CCC(C)(c1ccc(O)cc1)c1ccc(O)cc1 |  | 71.4 µM (active) |
| Nn1cnnc1 | inactive |  |
| Cc1cccc([N+](=O)[O-])c1 | inactive |  |
| O=S(=O)(O)C(F)(F)C(F)(F)C(F)(F)C(F)(F)F | inactive |  |
| ClC1=C(Cl)[C@]2(Cl)[C@@H]3[C@@H](Cl)[C@H]4O[C@H]4[C@@H]3C1(Cl)C2(Cl)Cl | inactive |  |
| CC#Cc1cc(C)nc(Nc2ccccc2)n1 | inactive |  |
| N#Cc1ccc(N(CC(N)=O)CC(F)(F)F)cc1C(F)(F)F | inactive |  |
| Cc1ccccc1[N+](=O)[O-] | inactive |  |
| O=C(N[C@H]1CN2CCC1CC2)c1cc2ccoc2cn1 | inactive |  |
